Compounds with a hit are over-represented: about 3% of the library has one in this group of screens.
KDM5B inhibitor – blocks human KDM5B histone demethylase activity | KDM5B demethylase, FDH-coupled NADH fluorescence (FDH is formaldehyde dehydrogenase) | Potency, µM (series often up to 57.7 µM), most hits filed as inhibitors | actives 2.6% (n = 220,000) | AID 1347165; note: potency is the fitted concentration of half-maximal effect; 0% is about no effect; nearly all actives have a fitted effect of over 70% in size
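Measured: NADH fluorescence change, 30 min, RT. System: KDM5BΔAP 200 nM final, H3K4me3 peptide, α-KG, Fe(II), ascorbate, NAD⁺ plus FDH, pH 7.5 HEPES. Compounds: titrated, 10 min pre-incubation with enzyme.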
IP6K1 inh – inhibitors of human IP6K1. Q92551. IP6K1 kinase, ADP-Glo luminescence, 2 h; hits give low values. activity change, % (series mostly up to about 58 µM). actives 0.81% (n = 140,000). AID 1645851; in the data active = activity change below about -25%; note: % is set by controls: 0 for no effect and ±100 for the full control effect
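ADP-Glo luminescence measures ADP made by human IP6K1 during a 2 h RT reaction with ATP/IP6 (mix at 1.3 mM/130 uM); top library doses 57.5 and 19.1 uM final.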
HEK293 viab – cell viability loss counter-screen; actives 0.12% (n = 150,000); HEK-293-SNCA-luc viability, GF-AFC fluorescence, 24 h; Potency, µM (highest dose often 57.1 µM), for the others: at the highest dose activity change, negative = cytotoxicity, hits mostly cytotoxic; AID 1671193;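 note: potency is the fitted concentration of half-maximal effect; 0% = DMSO-treated cells and -100% = medium-only wells without cells; nearly all actives have a fitted effect of over 30% in size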
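Cytotoxicity counterscreen: after 24 h compound treatment of genome-edited SNCA-luciferase HEK-293 cells, live-cell protease substrate GF-AFC read by fluorescence after 30 min; activity scaled between DMSO (0%) and medium-only (-100%), curves Hill-fitted.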
SNCA expr inh – inhibitors of alpha-synuclein (SNCA) gene expression; AID 1671194; Potency, µM (titrated, usually from 57.2 µM), for the others: top-dose activity change, negative = inhibition, actives largely listed as inhibitors; HEK-293 SNCA-luciferase knock-in, luminescence, 24 h; actives 0.17% (n = 140,000);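 note: potency is the fitted concentration of half-maximal effect; plate controls were DMSO cells for no effect and cell-free wells for full effect; nearly all actives have a fitted effect of over 45% in size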
An asterisk follows results filed as active; i = inactive; ? = inconclusive; . = no result shown; [ ] = dose if it differs, or a comment. Unless noted, calls come from the whole dose curve; as a rule, active = well fitted curve in the direction sought with a large enough effect; inconclusive = small, poorly fitted or top-dose-only effect, or another doubt; inactive = no such curve, though single readings can be large; an effect the other way counts as inactive or inconclusive.

SMILES	KDM5B inhibitor	IP6K1 inh	HEK293 viab	SNCA expr inh
COc1ccc(Nc2ccnc(N3CCN(C(=O)c4ccc(OC)cc4)CC3)n2)cc1	.	0	-6%	5%
CCOCC1(C)COc2ccc(C(=O)Nc3cccc(OC)c3)cc2N1 (stereo not given)	32µM*	-2	-12%[87.6 µM]	14%[87.6 µM]
COc1cc(OC)cc(-c2nc3ccc(-c4ccc(OC)c(OC)c4OC)cc3o2)c1	25µM*	14	7%	-9%
Cc1ccc(C)c(C(O)Cn2ccn3nc(-c4cccc(Br)c4)cc3c2=O)c1 (stereo not given)	32µM*	-4	-20%	-5%
O=C(c1ccc(Cl)cc1)N1CCN(c2nccc(Nc3ccccc3Cl)n2)CC1	.	9	-10%	?
COc1nc2nc(CCc3ccccc3)n(C)c2cc1-c1ccc(CO)cc1	35µM*	-2	-20%[87.6 µM]	7%[87.6 µM]
O=C1NC2(CCCN([S+](=O)([O-])c3ccsc3)C2)COc2ccccc21 (stereo not given)	32µM*	17	-16%	-12%
COc1ccc(CNC(=O)c2cn3ccnc(-c4ccccc4)c3n2)cc1OC	i	24	-19%	-4%
O=C(NCc1ccccc1)c1ccc2nnc(C3CCCC3)n2c1	.	-3	10%[87.6 µM]	15%[87.6 µM]
COc1ccc(-c2nc3c(c(-c4ccccc4)n2)CN(C(C)=O)CC3)cc1	28µM*	-10	10%	26%
CC(=O)Nc1ccc(CN2C[C@@H](F)[C@@H](OCc3nc4ccccc4n3C)C2)cc1	32µM*	-10	0%[87.6 µM]	9%[87.6 µM]
Cn1c2c(c3ccccc31)CN(C(=O)NC1CCCCC1)CC2	?	3	-1%	1%
CC(C)NC(=O)c1nc(-c2ccsc2)c2ccccn12	112µM*	-20	-4%[87.6 µM]	-3%[87.6 µM]
CCOC(=O)C(Cc1cccc(N2CCN([S+](=O)([O-])c3c(Cl)cccc3Cl)CC2)c1)OC (stereo not given)	.	9	.	.
Cc1noc(C)c1[S+](=O)([O-])NCCNC(=O)c1ccc(-c2cccc(C(F)(F)F)c2)cc1	.	21	.	.
Cc1ccc(-c2cc(C(=O)NCc3c(C)cc(C)[nH]c3=O)c3c(c2)N(C)CCO3)cc1	?	-22	2%[87.6 µM]	3%[87.6 µM]
Cn1cccc1C(=O)N1CCC(Nc2cccnc2)C1 (stereo not given)	i	6	9%	-5%
Cc1noc(-c2cccc(F)c2)c1C(=O)NCCCc1ccccc1	i	13	-13%	-28%
COc1ccc([C@@H]2CN(c3ncccc3C#N)C[C@H]2NC(C)=O)cc1	28µM*	4	6%	4%
COc1ccc(C)cc1B(O)O	i	.	.	.
O=C(NCCN1CCOCC1)c1ccc2nc(-c3ccccc3)cn2c1	28µM*	1	8%	-3%
O=C(c1ccc2cc[nH]c2c1)N1C[C@@H](CO)[C@H](c2nc(C3CC3)no2)C1	32µM*	-4	2%	7%
COc1ccc(-c2noc([C@@H]3CCCN3C(=O)Cc3cccc(F)c3)n2)cc1OC	25µM*	-1	-13%	5%
CCC(=O)N1CCc2c(sc3ncnc(NCc4ccccc4)c23)C1	32µM*	4	0%	7%
CSCC(=O)Nc1ccc2n(c1=O)C[C@H]1C[C@@H]2CN(C(=O)c2ccc(-c3ccccc3)cc2)C1	i	-3	-3%	1%
SMILES	KDM5B inhibitor	IP6K1 inh	HEK293 viab	SNCA expr inh
COc1ccc(Cc2nc3nccc(-c4ccccc4)n3n2)cc1	i	-11	9%	64%
COc1ccccc1-c1nc(C(=O)NC2CC2)n2ccccc12	i	18	-6%[87.6 µM]	66%[87.6 µM]
CCc1noc(-c2cccn3c(CNC(=O)c4ccc(Cl)cc4)nnc23)n1	?	9	-4%	-16%
Cn1cccc1CN1CCC2CC(=O)NCCC2C1 (stereo not given)	100µM*	1	4%[87.6 µM]	1%[87.6 µM]
Cc1ccc(C(=O)N2CCN(Cc3ccccc3-c3ccccc3F)CC2)cc1	.	20	8%[12.5 µM]	-4%
O=C(NCC1Cn2cccc2CN1Cc1ccccc1)c1ccncc1 (stereo not given)	28µM*	-10	-6%	8%
COc1cccc(-c2cc(C(=O)N3CCCC3)c3cnn(C)c3n2)c1	.	0	.	.
COc1ccccc1-c1[nH]nc2ncc(-c3ccccc3C)nc12	32µM*	25	4%[87.6 µM]	-22%[87.6 µM]
CCc1c(C)nn(CC(=O)NC2CCCN(c3ncccn3)C2)c1C (stereo not given)	20µM*	7	3%	10%
O=C(NCc1ccccc1)N1CC(Oc2cccc(-c3nc(-c4ccccc4)no3)c2)C1	?	0	-20%	25%
O=C(NCC1CC1)c1cccc(OC2CN(Cc3cccc(F)c3)C2)c1	i	-1	-5%	27%
Cc1ccnc(NC(=O)CCc2nc(C(C)(C)C)no2)c1	i	.	.	.
N[C@@H](Cc1cc(I)c(Oc2cc(I)c(O)c(I)c2)c(I)c1)C(=O)O	.	-25	-17%	0%
O=C(c1ccc(-c2cccs2)cc1)N1CCC(N[S+](=O)([O-])c2cccs2)CC1	.	1	5%[12.5 µM]	-4%
COc1cccc(CCNC(=O)c2c(C)noc2-c2ccco2)c1	i	11	-18%	-6%
CCc1ccc2nc(-c3ccncc3)cc(C(=O)O)c2c1	i	.	.	.
CCCc1noc(-c2cccn3c(CNC(=O)c4ccc(N(C)C)cc4)nnc23)n1	?	10	-21%	-10%
O=C(c1cccc2[nH]ccc12)N1CC(Oc2cccc(-c3nc(-c4ccccc4)no3)c2)C1	25µM*	-2	-13%	61%
CCn1ccc(C(=O)N2CCCC3(C2)Nc2cccnc2NC3=NCc2ccccc2)n1 (stereo not given)	28µM*	0	6%	?
O=C(Cc1ccc(Cl)cc1)NCc1nnc2c(-c3nc(C4CC4)no3)cccn12	28µM*	-3	-22%	-34%
CCS(=O)(=O)c1ncc(Cl)c(C(=O)N(Cc2ccccc2)Cc2ccco2)n1	?	-5	8.9µM*	?
Cn1c2c(c3ccccc31)CN(C(=O)Nc1ccccc1F)CC2	22µM*	-10	-2%	48%
CC(C)=CCCC1(C)/C=C/C(OC(=O)C=C(C)C)C(C)(O)/C=C/C(=O)/C(CO)=C\C1 (stereo not given)	.	2	13µM*	.
c1csc(-c2nc3nccc(-c4ccncc4)n3n2)c1	28µM*	-3	4%	87%
COc1ccc(CN2CCCn3nc(C)c(-c4ccccc4Oc4ccccc4)c32)cc1O	?	4	?	6.3µM*
SMILES	KDM5B inhibitor	IP6K1 inh	HEK293 viab	SNCA expr inh
COc1ccc(-c2ccc3nnc(CNC(=O)c4cc(Cl)ccc4OC)n3n2)cc1	i	-9	6%	15%
Cc1ccc2c(CN3c4ccccc4CC3C)cc(=O)oc2c1 (stereo not given)	i	.	.	.
CC(C)CNC(=O)c1ccc2c(c1)C1(CCN(C)C1)CN2CC1CCOCC1 (stereo not given)	35µM*	-11	13%[87.6 µM]	-5%[87.6 µM]
Cc1ccc(C)c(NC(=O)Cn2ccn3nc(-c4ccc(F)cc4)c(CO)c3c2=O)c1	18µM*	0	0%	-12%
COCCNc1ncccc1-c1noc([C@@H]2CCCN2Cc2ccccc2OC)n1	?	20	-14%[87.6 µM]	-3%[87.6 µM]
N#Cc1cccc(-c2cn3c(n2)N(C(=O)C2CCC2)CCC3)c1	22µM*	12	-6%	40%
COC(=O)NC1CCN(c2nc3ncccc3o2)CC1	35µM*	-10	1%[87.6 µM]	11%[87.6 µM]

Source: PubChem BioAssay
